PubChem BioAssay (NCATS)
Records with an inconclusive call do not appear. Where a call stands in place of a potency, no number is given. The source made the active and inactive calls. The call rests on the fitted dose curve; in most records, active means well fitted curve in the direction sought with a large enough effect; inconclusive means small, poorly fitted or top-dose-only effect, or another doubt; inactive means no such curve, though single readings can be large; an effect the other way counts as inactive or inconclusive.

Assay: Quantitative highthroughput screen to assess conditional lethalithy of NOMO1 cells grown in RPMI1640 with dialyzed fetal bovine serum (RPMI+ds) (AID 1963877); further: nearly all actives have a fitted effect of over 30% in size
Settings: NOMO1 in RPMI+dialyzed FBS viability, ATP luminescence, 48 h; series mostly up to 45.8 µM
Procedure, shortened: (§1)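 Each medium arm—HPLM with 10% dialyzed FBS, or RPMI1640 with 5 mM glucose and 10% untreated or dialyzed FBS—was screened against an 11-point, 3-fold compound titration for 48 h at 37 °C, with CellTiter-Glo luminescence as endpoint.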
Potency means the concentration at half of the fitted maximal effect.

Compound	Potency
Cn1c(=O)n(-c2ccc(C(C)(C)C#N)cc2)c2c3cc(-c4cnc5ccccc5c4)ccc3ncc21	0.296 µM (active)
CCN(CC)Cc1ccc2cc(COC(=O)Nc3ccc(C(=O)NO)cc3)ccc2c1	3.72 µM (active)
CCCCCCCCCCCCc1ccc(S(=O)(=O)Nc2nncs2)cc1	inactive
O=C(Nc1cn[nH]c1-c1nc2ccc(CN3CCOCC3)cc2[nH]1)NC1CC1	18.7 µM (active)
Cc1ccc2nc(NCCN)c3ncc(C)n3c2c1	26.4 µM (active)
Cn1cc(C[C@@H](N)C(=O)O)c2ccccc21	inactive
COc1cc(C)c(Sc2cnc(NC(=O)c3ccc(CNC(C)C(C)(C)C)cc3)s2)cc1C(=O)N1CCN(C(C)=O)CC1 (stereo not drawn)	20.9 µM (active)
Cc1ccn(-c2ccc(-c3ncco3)cc2)c(=O)c1-c1ccc2nc(N)ncc2c1	inactive
C[C@@H]1C[C@H]2[C@@H]3CCC4=CC(=O)C=C[C@]4(C)[C@@]3(Cl)[C@@H](O)C[C@]2(C)[C@@]1(OC(=O)c1ccco1)C(=O)CCl	6.62 µM (active)
COCCNCCCn1c(C(=O)CF)c(-c2ccc(C)cc2)c2c(N)ncnc21	inactive
COc1ncc(-c2ccc3c(Nc4cc(Oc5cc(F)cc(F)c5)cc(C(=O)O)c4)c(S(=O)(=O)NC4CC4)cnc3c2)c(OC)n1	inactive
CC(C)(C)C(=O)OCOP(=O)(COCCn1cnc2c(N)ncnc21)OCOC(=O)C(C)(C)C	0.418 µM (active)
C=CC(=O)Nc1cccc(Oc2nc(Nc3ccc(N4CCN(C)CC4)cc3)ncc2Cl)c1	5.9 µM (active)
O=C(c1ccc(F)cc1)C1CCN(CCn2c(=O)[nH]c3ccccc3c2=O)CC1	inactive
NS(=O)(=O)c1ccc(Nc2nc(OCC3CCCCC3)c3[nH]cnc3n2)cc1	0.59 µM (active)
Cc1cnc(NC(=O)Nc2cc(Br)c(C)cc2OC[C@@H]2CNCCO2)cn1	1.66 µM (active)
Cc1ccc(C(=O)Nc2cccc(C(F)(F)F)c2)cc1Nc1nc(-c2cccnc2)nc2c1cnn2C	inactive
NCCc1ccc(O)c(O)c1	14.8 µM (active)
COc1cc2ncnc(-n3nc(-c4ccccn4)nc3N)c2cc1OC	23.5 µM (active)
CC(C)c1ccc2c(c1)c(SC(C)(C)C)c(CC(C)(C)C(=O)O)n2Cc1ccc(Cl)cc1	inactive

Compound	Potency
CCN(CCO)CCCOc1ccc2c(Nc3cc(CC(=O)Nc4cccc(F)c4)[nH]n3)ncnc2c1	0.105 µM (active)
Clc1ccccc1C(c1ccccc1)(c1ccccc1)n1ccnc1	inactive
CN[C@@H](C)[C@H]1[C@H](O)C[C@@]2(C)[C@@H]3CC[C@H]4C(C)(C)[C@@H](NC)CC[C@@]45C[C@@]35CC[C@]12C	inactive
CCC(c1ccc(O)cc1)C(CC)c1ccc(O)cc1 (stereo not drawn)	inactive
Cc1ccc(C(=O)c2cc(O)c(O)c([N+](=O)[O-])c2)cc1	inactive
CCOC(=O)[C@@H](N)CCC(=O)N[C@@H](CSCc1ccccc1)C(=O)N[C@@H](C(=O)OCC)c1ccccc1	inactive
CC(C)(C)c1cc(C(C)(C)C)c(NC(=O)c2c[nH]c3ccccc3c2=O)cc1O	inactive
NC(=O)NO	4.18 µM (active)
Nc1ccccc1NC(=O)c1ccc(CNC(=O)OCc2cccnc2)cc1	1.66 µM (active)
COc1cccc(OC)c1-c1cc(C(=O)NC2(C(=O)O)C3CC4CC(C3)CC2C4)nn1-c1ccnc2cc(Cl)ccc12 (stereo not drawn)	inactive
Cc1cn(CCN2CCN(c3ccccc3-c3cc(C#N)cc(C(=O)NCCCN4CCCC4)c3)CC2)c2ccccc12	10.5 µM (active)
CCCCCN(CCC12CC3CC(CC(C3)C1)C2)C(=O)NCCCc1ccncc1	inactive
COC(=O)N[C@H](C(=O)N[C@@H](Cc1ccccc1)[C@@H](O)CN(Cc1ccc(-c2ccccn2)cc1)NC(=O)[C@@H](NC(=O)OC)C(C)(C)C)C(C)(C)C	inactive
Nc1c2c(nc3ccccc13)CCCC2	14.8 µM (active)
NS(=O)(=O)c1cccc2c1C(=O)c1cccc(O)c1C2=O	23.5 µM (active)
CNC(=O)c1cc(Oc2ccc(NC(=O)Nc3ccc(Cl)c(C(F)(F)F)c3)c(F)c2)ccn1	inactive
O=C(N[C@@H](c1ccccc1)[C@@H]1CCCCN1)c1cccc(C(F)(F)F)c1Cl	inactive
O=S(=O)(O)CCS	0.833 µM (active)
CCN(c1ccccc1)c1cc(NC)[n+](C)c(C)n1	inactive
CCn1c(C(=O)N(C2CC2)C2CC2)cc2c3c(ncn3C)c(Nc3cc(C)n(C)n3)nc21	inactive

Assay: Quantitative highthroughput screen to assess conditional lethalithy of NOMO1 cells grown in Human Plasma-Like Medium with dialyzed fetal bovine serum (HPLM+ds) (AID 1963878); further: nearly all actives have a fitted effect of over 35% in size
Settings: NOMO1 AML cells in HPLM+ds, CellTiter-Glo viability, 48 h; series mostly up to 45.8 µM
Procedure, shortened: as §1

Compound	Potency
CCN(CC)Cc1ccc2cc(COC(=O)Nc3ccc(C(=O)NO)cc3)ccc2c1	2.96 µM (active)
CCCCCCCCCCCCc1ccc(S(=O)(=O)Nc2nncs2)cc1	7.43 µM (active)
O=C(Nc1cn[nH]c1-c1nc2ccc(CN3CCOCC3)cc2[nH]1)NC1CC1	14.8 µM (active)
Cc1ccc2nc(NCCN)c3ncc(C)n3c2c1	23.5 µM (active)
Cn1cc(C[C@@H](N)C(=O)O)c2ccccc21	inactive
COc1cc(C)c(Sc2cnc(NC(=O)c3ccc(CNC(C)C(C)(C)C)cc3)s2)cc1C(=O)N1CCN(C(C)=O)CC1 (stereo not drawn)	23.5 µM (active)
Cc1ccn(-c2ccc(-c3ncco3)cc2)c(=O)c1-c1ccc2nc(N)ncc2c1	inactive
C[C@@H]1C[C@H]2[C@@H]3CCC4=CC(=O)C=C[C@]4(C)[C@@]3(Cl)[C@@H](O)C[C@]2(C)[C@@]1(OC(=O)c1ccco1)C(=O)CCl	1.18 µM (active)
COCCNCCCn1c(C(=O)CF)c(-c2ccc(C)cc2)c2c(N)ncnc21	inactive
COc1ncc(-c2ccc3c(Nc4cc(Oc5cc(F)cc(F)c5)cc(C(=O)O)c4)c(S(=O)(=O)NC4CC4)cnc3c2)c(OC)n1	inactive
CC(C)(C)C(=O)OCOP(=O)(COCCn1cnc2c(N)ncnc21)OCOC(=O)C(C)(C)C	1.18 µM (active)
C=CC(=O)Nc1cccc(Oc2nc(Nc3ccc(N4CCN(C)CC4)cc3)ncc2Cl)c1	inactive
O=C(c1ccc(F)cc1)C1CCN(CCn2c(=O)[nH]c3ccccc3c2=O)CC1	inactive
Cc1cnc(NC(=O)Nc2cc(Br)c(C)cc2OC[C@@H]2CNCCO2)cn1	1.18 µM (active)
Cc1ccc(C(=O)Nc2cccc(C(F)(F)F)c2)cc1Nc1nc(-c2cccnc2)nc2c1cnn2C	inactive
NCCc1ccc(O)c(O)c1	9.35 µM (active)
COc1cc2ncnc(-n3nc(-c4ccccn4)nc3N)c2cc1OC	20.9 µM (active)

Compound	Potency
CC(C)c1ccc2c(c1)c(SC(C)(C)C)c(CC(C)(C)C(=O)O)n2Cc1ccc(Cl)cc1	inactive
Clc1ccccc1C(c1ccccc1)(c1ccccc1)n1ccnc1	inactive
CN[C@@H](C)[C@H]1[C@H](O)C[C@@]2(C)[C@@H]3CC[C@H]4C(C)(C)[C@@H](NC)CC[C@@]45C[C@@]35CC[C@]12C	inactive
CCC(c1ccc(O)cc1)C(CC)c1ccc(O)cc1 (stereo not drawn)	inactive
CC(C)(C)c1cc(C(C)(C)C)c(NC(=O)c2c[nH]c3ccccc3c2=O)cc1O	inactive
NC(=O)NO	2.96 µM (active)
Nc1ccccc1NC(=O)c1ccc(CNC(=O)OCc2cccnc2)cc1	1.32 µM (active)
COc1cccc(OC)c1-c1cc(C(=O)NC2(C(=O)O)C3CC4CC(C3)CC2C4)nn1-c1ccnc2cc(Cl)ccc12 (stereo not drawn)	inactive
Cc1cn(CCN2CCN(c3ccccc3-c3cc(C#N)cc(C(=O)NCCCN4CCCC4)c3)CC2)c2ccccc12	8.31 µM (active)
CCCCCN(CCC12CC3CC(CC(C3)C1)C2)C(=O)NCCCc1ccncc1	inactive
COC(=O)N[C@H](C(=O)N[C@@H](Cc1ccccc1)[C@@H](O)CN(Cc1ccc(-c2ccccn2)cc1)NC(=O)[C@@H](NC(=O)OC)C(C)(C)C)C(C)(C)C	inactive
NS(=O)(=O)c1cccc2c1C(=O)c1cccc(O)c1C2=O	20.9 µM (active)
CNC(=O)c1cc(Oc2ccc(NC(=O)Nc3ccc(Cl)c(C(F)(F)F)c3)c(F)c2)ccn1	3.32 µM (active)
O=C(N[C@@H](c1ccccc1)[C@@H]1CCCCN1)c1cccc(C(F)(F)F)c1Cl	inactive
CCN(c1ccccc1)c1cc(NC)[n+](C)c(C)n1	inactive
CCn1c(C(=O)N(C2CC2)C2CC2)cc2c3c(ncn3C)c(Nc3cc(C)n(C)n3)nc21	inactive
